Experimental data: PubChem BioAssay AID540317 (National Center for Advancing Translational Sciences (NCATS), 2011)
The campaign covered roughly 390,000 compounds. About 2,200 (0.56%) were called active. Entries that show only a call come without a potency. About 3% were inconclusive and are not listed. Calls come from the whole dose curve; as a rule, active = well fitted inhibition curve with a large enough effect; inconclusive = small, poorly fitted or top-dose-only effect; inactive = no such curve, though single readings can be large or run the other way. The full list was thinned out, with actives kept by preference.

target: Chromobox protein homolog 1 (Homo sapiens) (UniProt P83916); experiment: HTS for Inhibitors of HP1-beta Chromodomain Interactions with Methylated Histone Tails; conditions: AlphaScreen HP1-beta / biotin-H3K9me3 peptide binding; series mostly up to 114 µM; note: nearly all actives have a fitted effect of over 70% in size
Sequence (P83916 whole entry, looked up): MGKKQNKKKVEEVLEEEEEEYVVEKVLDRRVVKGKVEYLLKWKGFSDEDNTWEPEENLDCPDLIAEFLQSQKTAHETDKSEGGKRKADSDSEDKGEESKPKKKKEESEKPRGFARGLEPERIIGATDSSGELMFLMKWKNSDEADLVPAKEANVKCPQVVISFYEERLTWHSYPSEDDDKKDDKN
Method in brief: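 AlphaScreen: HP1-beta (50 nM) preformed 30 min with biotin-H3(1-18)K9me3 peptide (50 nM) in PBS pH 7.4, 0.01% Tween-20. Compound added for 30 min at RT, then streptavidin donor/nickel chelate acceptor beads (10 ug/mL) for 30 min.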
Potency is the fitted concentration of half-maximal effect.

SMILES | Potency
Cc1ccc2nc(COc3cccc(NC(=O)c4cccc(Cl)c4)c3)cc(=O)n2c1 | inactive
O=C(CSc1nc(-c2cccc(F)c2)[nH]c1-c1ccccc1)Nc1ccc2c(c1)OCO2 | inactive
CCOC(=O)c1cc2c(=O)n3ccccc3nc2n(CC2CCCO2)c1=NC(=O)c1ccccc1Br (centres undefined) | inactive
Cc1ccc(CSCC2Nc3ccc(C(=O)N4CCN(c5ccc(F)cc5)CC4)cc3NC2=O)cc1 (centres undefined) | 20 µM (active)
CCOC(=O)c1cc2c(=O)n3ccccc3nc2n(CC2CCCO2)c1=NC(=O)c1ccccc1F (centres undefined) | inactive
CCCCNC(=O)Cn1c(SCc2cccc(Cl)c2)nc2ccncc21 | inactive
COc1ccc(N2CCN(C(CNS(=O)(=O)c3ccc(C)cc3)c3ccccc3)CC2)cc1 (centres undefined) | 31.6 µM (active)
COc1ccc(S(=O)(=O)Nc2cc3c(C(=O)OC(C)C)c(C)oc3c3ccccc23)cc1 | inactive
CCCSc1ncc(Cl)c(C(=O)Nc2c(C(=O)Nc3ccccc3)oc3ccccc23)n1 | inactive
O=C(NCc1ccccn1)[C@]1(C(F)(F)F)C[C@H](CCc2ccccc2)CCCO1 | inactive
Oc1ccc(Br)cc1C1C=C(c2ccc3c(c2)OCO3)NC(c2ccc(Cl)cc2)N1 (centres undefined) | inactive
COc1cc(NC(=O)c2nn(-c3ccc(C)cc3)c(=O)c3c2c2ccccc2n3C)cc(OC)c1OC | inactive
Cc1ccc(Cl)cc1N(C)C(=O)Cn1nc(Cc2cccnc2)c2ccccc2c1=O | inactive
O=C(C1CCC1)N1CCN(S(=O)(=O)c2ccc([N+](=O)[O-])cc2)CC1 | inactive
Cc1ccc(NC2=NC(c3ccccc3)n3c(nc(C)cc3=O)N2)cc1 (centres undefined) | inactive
COc1cccc(CNC(=O)CCc2nc(-c3ccc(C)cc3)no2)c1 | inactive
CC(C)c1ccc(NS(=O)(=O)c2ccc3[nH]cc(C(=O)NC4CCCC4)c(=O)c3c2)cc1 | inactive
COC(=O)c1ccc(/C=N/N2C(C)CCCC2C)cc1 (centres undefined) | inactive
O=C1CSC(=S)N1/N=C/c1ccc(O)c([N+](=O)[O-])c1 | 39.8 µM (active)
Cc1ccc(NC(=O)NC(C)c2c(-n3cccc3)sc(C)c2C)c(C)c1 (centres undefined) | inactive
Cc1cc([N+](=O)[O-])c(NC2CCCCC2)c([N+](=O)[O-])c1 | 15.8 µM (active)
CCN1C(=O)c2ccccc2Sc2ccc(NC(=O)Cc3ccc(OC)cc3)cc21 | inactive
COc1ccc(CCNc2ncnc3c2cnn3-c2ccc(C)cc2)cc1 | inactive
COc1ccc(/C=C2/C(=O)N(c3ccccc3)N=C2C)c(OC)c1 | 12.6 µM (active)
Cc1cc(N=Nc2ccc3ccccc3c2)ccc1O | 50.1 µM (active)

SMILES | Potency
NC1=NOC(=O)C1C1CCCCC1 (centres undefined) | 5.01 µM (active)
Cc1ccc(-c2onc(C)c2C)cc1S(=O)(=O)Nc1ccccn1 | inactive
CCOC(=O)c1c(NC(=O)c2cc(-c3ccc(Cl)cc3)on2)sc2c1CCCC2 | inactive
CCS(=O)(=O)c1cc([N+](=O)[O-])c(Sc2ccccc2N)s1 | 39.8 µM (active)
CSc1nnc(SCc2nc3sc(C(=O)O)c(C)c3c(=O)[nH]2)s1 | 50.1 µM (active)
CC(C)C(=O)Nc1nc2c(s1)CC(C(C)(C)C)CC2 (centres undefined) | inactive
COc1ccc(-c2noc(-c3ccc(N4CCN(c5ccccc5)CC4)c([N+](=O)[O-])c3)n2)cc1OC | inactive
COCCCn1c(SCC(=O)Nc2ccccc2)nnc1-c1ccncc1 | inactive
COc1ccc(NC(=O)CSc2nc3ncccc3[nH]2)c(OC)c1 | inactive
O=c1ccc2c(-c3ccccc3S(=O)(=O)O)c3ccc(O)c(O)c3oc-2c1O | 1 µM (active)
Cc1ccccc1Nc1c(-c2ccccc2)nc2ncccn12 | inactive
CCOc1ccc(Nc2nc(Cc3nnc(SCC(=O)NC4CCCC4)n3C)cs2)cc1 | inactive
Cc1ccc(NC(=O)C(Cc2ccccc2)NS(=O)(=O)c2ccc3c(c2)oc(=O)n3C)cc1C (centres undefined) | inactive
O=C(O)C1CC=CC2CCN(C3CCCCC3)C(=O)C21 (centres undefined) | inactive
CCCNC(=O)C1CCN(c2nc3ccc(C)cc3[nH]2)CC1 | inactive
O=C(Nc1ccc(CSc2ccccc2)cc1)c1ccc(CN2CCOCC2)cc1 | inactive
CCOC(=O)N1CCc2c(sc3c2c(=O)n(-c2ccc(CC)cc2)c(=O)n3C)C1 | inactive
Cc1sc2nc(CC(N)=O)[nH]c(=O)c2c1-c1ccccc1 | inactive
CCOC(=O)C1C(=O)C=C(c2ccc(OC)cc2)CC1c1ccco1 (centres undefined) | inactive
O=C(CN1CCCCCC1)Nc1ccc(Br)cc1[N+](=O)[O-] | 50.1 µM (active)
COc1ccc(C(=O)COC(=O)CCCC(=O)Nc2cc(C(F)(F)F)ccc2Cl)cc1 | inactive
Cc1cc(NS(=O)(=O)c2ccc(NC(=O)c3ccccc3C)cc2)nc(C)n1 | inactive
C=CCN(CC=C)CCOc1ccccc1[N+](=O)[O-] | 39.8 µM (active)
O=C(NC(=O)c1ccccc1N1CCCCC1)Nc1ccc(Br)cc1 | inactive
CCOC(=O)c1cc(-c2ccc(OC)c(S(=O)(=O)Nc3ccc(OC)cc3OC)c2)on1 | inactive

SMILES | Potency
Cn1nnc(NC(=S)NC(=O)c2ccccc2)n1 | 70.8 µM (active)
Cc1ccc(NC(=O)C(=O)NCC(c2cccnc2)N2CCOCC2)cc1 (centres undefined) | inactive
Cc1nnc(C)n1-c1ccc(C(=O)Nc2cccc(Br)c2)cc1 | inactive
C=CC1=C(C(=O)O)N2C(=O)[C@@H](NC(=O)/C(=N/OCC(=O)O)c3csc(N)n3)[C@H]2SC1 | 14.1 µM (active)
O=C1Nc2ccc(Br)cc2/C1=N/N=C/C1=C(N2CCOCC2)C(=C\c2ccccc2)/CC1 | 5.62 µM (active)
CC1=C(c2ccc(C)c(C)c2)S(=O)(=O)NC1=NCc1ccccc1Cl | inactive
FC(F)(F)C1CCCN(c2nsc3ccccc23)C1 (centres undefined) | 3.16 µM (active)
CCOc1cccc(CC(=O)N2CCc3c([nH]c4ccccc34)C2c2ccc(F)cc2)c1OCC (centres undefined) | inactive
COCCCn1c(SCC(=O)NC2CCCC2)nnc1-c1ccccc1 | inactive
CN1c2ccc(Cl)cc2-c2nc(SCC(=O)Nc3cc(F)ccc3F)ncc2S1(=O)=O | inactive
COc1ccc(CCN2C(=O)N(c3cccc(OC)c3)C(=O)C2CC(=O)Nc2ccccc2)cc1 (centres undefined) | inactive
O=S(=O)(c1ccc(Cl)cc1)c1nnn2c1nc(NC1CCCC1)c1sccc12 | inactive
O=C(Cn1ncn2nc(-c3cccs3)cc2c1=O)NCc1cccc(Br)c1 | inactive
CC(=O)Nc1ccc(S(=O)(=O)N2CCCC2C(=O)O)cc1 (centres undefined) | inactive
COc1ccc(Cn2ccn(Cc3cccc(OC)c3)c(=O)c2=O)cc1 | inactive
O=C(NC(=S)Nc1ncccn1)c1ccccc1Br | inactive
COc1ccc(CCC(=O)NCCc2csc(-c3ccc(Cl)cc3)n2)cc1 | inactive
CCOc1ccc(C2C(C(=O)Nc3ccc(Cl)cc3)=C(C)Nc3nc(C(F)(F)F)nn32)cc1 (centres undefined) | inactive
CCN(CC)C(=O)CSc1nc2cc3c(cc2c(=O)n1CCCC(=O)NCc1ccc2c(c1)OCO2)OCO3 | inactive
Cc1csc(Nc2ccc(Cl)cc2)[n+]1-c1ccc(Cl)cc1 | 17.8 µM (active)
COc1ccc(-c2nc(SCC(=O)N3CCCCC3C)n[nH]2)cc1 (centres undefined) | inactive
COc1ccc(/C=C/c2noc(-c3ccccc3O)n2)cc1OC | inactive
Cc1ccc2cccc(NC(=O)c3cccc4ccccc34)c2n1 | inactive
Cc1cccc(N2CCN(C(=O)c3ccccc3NC(=O)C3CCCCC3C(=O)O)CC2)c1 (centres undefined) | inactive
c1ccc(Cn2nnc3c(N4CCCCC4)ncnc32)cc1 | inactive

SMILES | Potency
CCOC(=O)c1ccc(NC(=O)Cn2cc(S(=O)(=O)Cc3ccccc3F)c3ccccc32)cc1 | inactive
COC(=O)C(CC(C)C)NS(=O)(=O)c1cc(Br)ccc1Br (centres undefined) | inactive
Nc1[nH][nH]c(=O)c1N=Nc1ccc2c(c1)OCO2 | inactive
COc1ccc(N2CCC(CNC(=S)Nc3c(C)cccc3C)C2)cc1 (centres undefined) | 20 µM (active)
COc1ccc(S(=O)(=O)NC(C)C(=O)N2CCCCCC2)cc1 (centres undefined) | inactive
O=C1C2C(c3ccccc3)CC=CC2C(c2ccoc2)N1Cc1ccccc1 (centres undefined) | inactive
COc1ccc(-c2nn3c(-c4ccc(OC)cc4)nnc3c3ccccc23)cc1 | inactive
Cc1ccc(-c2cn3c(n2)sc2cc(C(=O)NCCCc4ccccc4)ccc23)cc1 | inactive
Cc1c(NC(=O)c2cc(=O)c3ccccc3o2)c(=O)n(-c2ccccc2)n1C | inactive
CCc1nnc(SCC(=O)Nc2cc(OC)ccc2OC)nc1CC | inactive
CNC(=O)[C@]1(C(F)(F)F)C[C@H](CCc2ccccc2)CCCO1 | inactive
Cc1nn(C)cc1/C=C1\CCC/C(=C\c2cn(C)nc2C)C1=O | inactive
COc1ccc(N2CCN(S(=O)(=O)c3cc(Br)cnc3N)CC2)cc1 | inactive
CCN(CC)S(=O)(=O)c1cccc(NC(=O)c2ccc(S(=O)(=O)N3CCCC3)cc2)c1 | inactive
Cc1ccccc1CNC(=O)c1cccc(NC(=O)c2nsc3ccccc23)c1 | inactive
COc1cc(C(=S)NCc2ccccc2)cc(Br)c1O | 7.94 µM (active)
O=C(O)c1ccccc1N=N/C(=N/Nc1cc(S(=O)(=O)O)ccc1O)c1ccccc1 | 10 µM (active)
NS(=O)(=O)c1cc(C(=O)OCC(=O)NNC(=O)c2ccccc2)ccc1Cl | inactive
Cc1cccc(C)c1Nc1c(-c2ccccc2O)nc2ncccn12 | inactive
Cn1c(=O)c(=O)n(C)c2cc(S(=O)(=O)NCCc3ccccc3)ccc21 | inactive
Cc1ccc(NC(=O)C2CCN(S(=O)(=O)c3cc(-c4noc(C)n4)ccc3C)CC2)c(C)c1 | inactive
CCOC(=O)N1CCN(C(c2cccnc2)c2ccc3cccnc3c2O)CC1 (centres undefined) | 8.91 µM (active)
CCOC(=O)C1=C(c2ccc(OC)cc2)C(=O)c2ccccc2C1=O | 31.6 µM (active)
CCOC(=O)c1c(C)n(S(=O)(=O)c2ccc(C)cc2C)c2ccc(NS(=O)(=O)c3ccc(C)cc3C)cc12 | inactive
